# Screens (PubChem)
# An excerpt weighted towards active compounds, which were near 11% of everything screened.
# JMJD2A Tudor = JMJD2A Tudor domain (human) inhibition | O75164 | AlphaScreen JMJD2A-Tudor / H3K4me3 peptide binding | Potency, µM (doses to about 114 µM), for inactives: at the top dose activity change, negative = inhibition, actives largely listed as inhibitors | hit rate 4.4% among 390,000 | AID 504339; further: on the % scale 0 is the no-effect control and ±100 the full control effect; nearly all actives have a fitted effect of over 50% in size
# Target sequence (O75164 whole entry, looked up, the tested form may be a part): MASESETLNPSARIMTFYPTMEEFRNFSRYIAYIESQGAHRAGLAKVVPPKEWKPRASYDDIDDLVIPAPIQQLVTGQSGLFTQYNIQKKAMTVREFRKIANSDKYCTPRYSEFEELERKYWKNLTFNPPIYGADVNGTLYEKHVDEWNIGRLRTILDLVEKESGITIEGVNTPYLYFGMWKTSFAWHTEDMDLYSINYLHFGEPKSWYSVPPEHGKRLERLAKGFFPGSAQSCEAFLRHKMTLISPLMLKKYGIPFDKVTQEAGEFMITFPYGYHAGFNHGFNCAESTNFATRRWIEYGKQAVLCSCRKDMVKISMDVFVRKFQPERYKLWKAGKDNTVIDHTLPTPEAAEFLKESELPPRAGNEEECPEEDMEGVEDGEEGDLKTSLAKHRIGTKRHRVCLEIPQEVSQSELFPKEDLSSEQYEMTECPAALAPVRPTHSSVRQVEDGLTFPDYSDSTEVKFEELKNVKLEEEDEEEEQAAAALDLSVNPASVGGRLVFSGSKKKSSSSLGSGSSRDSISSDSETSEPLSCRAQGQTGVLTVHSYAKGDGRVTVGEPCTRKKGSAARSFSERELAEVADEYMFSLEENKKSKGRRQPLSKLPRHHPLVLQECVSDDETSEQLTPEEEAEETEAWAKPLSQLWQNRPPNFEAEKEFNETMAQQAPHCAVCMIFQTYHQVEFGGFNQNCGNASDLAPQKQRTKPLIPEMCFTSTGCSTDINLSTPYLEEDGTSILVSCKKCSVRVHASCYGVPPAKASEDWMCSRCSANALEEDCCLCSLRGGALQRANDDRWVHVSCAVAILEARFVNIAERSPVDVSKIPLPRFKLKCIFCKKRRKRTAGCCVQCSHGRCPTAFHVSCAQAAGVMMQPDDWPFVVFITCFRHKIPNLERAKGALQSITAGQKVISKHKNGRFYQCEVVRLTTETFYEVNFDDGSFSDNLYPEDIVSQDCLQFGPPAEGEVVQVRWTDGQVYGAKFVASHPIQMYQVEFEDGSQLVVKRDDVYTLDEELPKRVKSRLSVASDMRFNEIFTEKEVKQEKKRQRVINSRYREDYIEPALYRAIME
# BAZ2B inh = inhibitors of human BAZ2B bromodomain | Q9UIF8 | hit rate 4.4% among 360,000 | AID 504333 | Potency, µM (series often up to 114 µM), for inactives: top-dose activity change, negative = inhibition, actives largely listed as inhibitors | AlphaScreen BAZ2B-H3K14Ac peptide displacement; further: on the % scale 0 is the no-effect control and ±100 the full control effect; nearly all actives have a fitted effect of over 60% in size
#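 BAZ2B 50 nM plus b-H3(5-23)K14Ac 50 nM, PBS pH 7.4/0.01% Tween-20, 30 min RT; compound added (max 110 uM), 30 min RT; streptavidin donor/Ni-chelate acceptor beads 10 ug/mL final, 20 min dark; AlphaScreen read.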
# G9a inh = G9a (human) methyltransferase inhibition; G9a H3K9 monomethylation, AlphaScreen, 2 h; Potency, µM (highest dose often 102 µM), without a hit: at the highest dose activity, negative = inhibition, actives largely listed as inhibitors; hit rate 8.8% among 350,000; AID 504332; Q96KQ7; further: on the % scale 0 is the no-effect control and ±100 the full control effect; nearly all actives have a fitted effect of over 75% in size
#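 G9a (20 nM) preincubated 15 min RT with compounds, then 500 nM biotinylated H3K9 peptide and 20 uM SAM added; 2 h RT reaction. Monomethyl-H3K9 product detected by AlphaScreen with anti-H3K9me1 antibody, streptavidin donor and anti-rabbit IgG acceptor beads.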
# HP1b chromo inh = inhibitors of HP1-beta chromodomain binding to methylated histone tails; AlphaScreen HP1-beta / biotin-H3K9me3 peptide binding; Potency, µM (titrated, usually from 114 µM), without a hit: at the top dose activity change, negative = inhibition, hits mostly inhibitors; hit rate 0.56% among 390,000; further: nearly all actives have a fitted effect of over 70% in size
#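 Compound inhibition of the preformed complex between 50 nM HP1-beta and 50 nM biotinylated H3K9me3 peptide was read by AlphaScreen. Buffer was PBS pH 7.4 with 0.01% Tween-20. Incubations ran 30 min at room temperature, with 10 ug/mL donor/acceptor beads.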
# VDR inhibitor = vitamin D3 receptor (human) inhibition. P11473. VDR-SRC2-3 peptide fluorescence polarization, 2 h. Potency, µM, without a hit: max response, negative = inhibition, actives largely listed as inhibitors. hit rate 0.93% among 400,000. AID 504847; further: on the % scale 0 is the no-effect control and ±100 the full control effect
#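 FP read-out; VDR + SRC2-3 coactivator peptide; 23 nl compound by pintool; 2 h RT incubation; reagents held at 4 deg C, protected from light.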
# PLK1 PBD inh = blocks phosphopeptide binding to human PLK1 polo-box domain; P53350; Plk1 PBD binding of FITC phosphopeptide, fluorescence polarization; AID 720504; hit rate 2.8% among 360,000; Potency, µM, inactives show max response, negative = inhibition, most hits filed as inhibitors; further: series mostly up to about 57 µM; on the % scale 0 is the no-effect control and ±100 the full control effect; nearly all actives have a fitted effect of over 65% in size
# Active calls of the source: *; ? = inconclusive; · = no result shown; [ ] = another dose, or the depositor's remark. The call rests on the fitted dose curve; in most records, active means well fitted curve in the direction sought with a large enough effect; inconclusive means small, poorly fitted or top-dose-only effect, or another doubt; inactive means no such curve, though single readings can be large; an effect the other way counts as inactive or inconclusive. Potency means the concentration at half of the fitted maximal effect.
SMILES,JMJD2A Tudor,BAZ2B inh,G9a inh,HP1b chromo inh,VDR inhibitor,PLK1 PBD inh
COc1ccc(CN(Cc2ccccc2)S(=O)(=O)c2ccccc2)cc1COc1ccc(NC(C)=O)cc1,-31.3%,·,·,·,·,·
CCCCn1c(N)c(N(CC(C)C)C(=O)COC(=O)c2ccccc2NCCO)c(=O)[nH]c1=O,2.1%,70.8µM*,3.98µM*,24.2%,13.5%,0.0%
COc1cc2cc(CN(Cc3nnnn3Cc3ccco3)C3CCCCC3)c(=O)[nH]c2cc1OC,?,-9.7%,39.8µM*,-15.8%,-1.2%,?
COc1cc(NC(=O)C2(C)CCCN2C)cc(OC)c1OC (stereo not given),·,·,·,·,·,-12.4%
COc1ccc2sc(NC(=O)c3ccco3)nc2c1,?,?,7.08µM*,15.0%,1.6%,-10.8%
COc1ccccc1NC(=O)C1CCN(C(=O)C2CC(=O)N(c3ccc(C)cc3)C2)CC1 (stereo not given),0.0%,1.8%,23.0%,2.9%,-5.0%,-5.6%
O=C(O)CCN1C(=O)S/C(=C\c2cccnc2)C1=O,-10.6%,?,70.8µM*,31.5%,4.8%,-11.1%
CCCCN(C)CCNC(=O)Cn1ncc2c3ccccc3n(CCC)c2c1=O,-17.2%,-1.8%,-9.0%[59 µM],28.2%,-6.7%,·
Cc1cc(C)c(S(=O)(=O)N2CCOC2CNC(=O)C(=O)NCc2ccncc2)c(C)c1 (stereo not given),-17.6%,-25.0%,1.3%,25.3%,3.7%,-5.9%
CCc1ccc(NC(=O)Nn2cnnc2)cc1,-10.3%,-16.5%,7.6%,27.6%,1.8%,-0.9%
Cc1ccc(N2CC(C(=O)Nc3nnc(SCc4cccnc4)s3)CC2=O)cc1 (stereo not given),-2.9%,-2.7%,15.8µM*,47.2%,-8.4%,-12.9%
CCn1c(=O)c2sccc2n2c(CCCC(=O)NCCc3ccc(S(N)(=O)=O)cc3)nnc12,-8.3%,0.2%,32.3%[59 µM],29.8%,-10.0%,-20.7%
Cc1ccc(-c2nn(-c3ccccc3)cc2C2SCC(=O)N2Cc2ccccc2)o1 (stereo not given),?,?,10µM*,?,-25.1%,-29.4%
CCOC(=O)C1CCN(C(=O)c2cc3ccc4cccnc4c3[nH]2)CC1,-14.6%,5.7%[57.1 µM],-24.5%[59 µM],29.2%,15.3%,·
COC(=O)N[C@@H](/C=C/c1ccccc1)/C(C(=O)OC)=C(\C)NCc1ccccc1,·,·,·,·,-19.4%,·
O=C(COC(=O)Cn1nnc2ccccc21)NC1CCCC1,-11.9%,2.9%,-0.2%,6.9%,5.8%,-0.9%
Cc1cc(C)n2c(Nc3ccc4c(c3)OCCO4)c(-c3ccc(C)o3)nc2n1,-35.5%,?,50.1µM*,-0.3%,-15.2%,0.1%
Cc1ccc(C(=O)N/C(=C\c2ccco2)C(=O)NCCCn2ccnc2)cc1,22.4µM*,7.94µM*,-8.4%[59 µM],19.8%,-22.2%,-9.2%
COc1ccc(-c2nnn(CC(=O)N(CC(=O)NC3CCCC3)c3ccccc3)n2)cc1OC,17.8µM*,-19.7%,-1.8%[59 µM],-12.8%,79.4µM*,3.77µM*
CCCNC(=O)c1csc(Nc2cccc3ccccc23)n1,-32.8%,?,16.1%[0.501 µM],-5.3%,-6.6%,-5.8%
O=C(c1ccc2nc(Cc3cccc(Cl)c3)oc2c1)N1CCC(O)CC1,-16.7%,-3.8%,·,22.3%,-9.5%,-2.1%
CCCCc1oc2ccccc2c1C(=O)c1cc(I)c(N(CC)CCOCC)c(I)c1,56.2µM*,·,·,-6.1%,2.6%,·
CCOc1ccc(C(=O)c2ccc(OC)c(O)c2O)cc1,·,·,-45.9%[2.33 µM],·,?,·
CN(C)CCCN(C(=O)c1ccc(S(=O)(=O)N(C)C2CCCCC2)cc1)c1nc2ccc(Br)cc2s1,35.5µM*,?,·,-13.0%,2.3%,-13.7%
CCCC[C@@H](C)/C=C(C)/C=C(\C)C(=O)NC1=C[C@@](O)(/C=C/C=C/C=C/C(=O)NC2=C(O)CCC2=O)[C@@H]2O[C@@H]2C1=O,·,·,·,·,2.24µM*,·
SMILES,JMJD2A Tudor,BAZ2B inh,G9a inh,HP1b chromo inh,VDR inhibitor,PLK1 PBD inh
O=C(O)c1[nH]c2ccc(Cl)cc2c1CC(=O)N1CCN(c2ccccc2)CC1,-28.3%,-1.9%,50.1µM*,-10.2%,-8.7%,-11.0%
C(=N\Nc1nc(N2CCCCC2)nc(N2CCCCC2)n1)/c1c[nH]c2ccccc12,35.5µM*,39.8µM*,?,5.6%,14.7%,-11.4%
CCc1cccc(NC(=O)c2ccc(CN3C(=O)C(C)=C(c4ccc(OC)cc4)S3(=O)=O)cc2)c1,-17.7%,-19.2%,13.1%[59 µM],-2.1%,-0.5%,·
CCCCN(C)CCNC(=O)CCn1nc(-c2ccc(C)cc2)ccc1=O,-1.7%,-1.6%,-2.0%,14.2%,-22.3%,6.7%
Cc1ccc(C)c(CSc2nc3ccncc3n2CC(=O)Nc2ccc(N(C)C)cc2)c1,?,?,5.01µM*,-9.4%,7.6%,·
O=C(NCc1ccc(Cl)cc1Cl)C1CCN(S(=O)(=O)c2ccc3c(c2)OCCCO3)CC1,-3.4%,8.4%,-8.6%[59 µM],15.7%,-9.3%,-5.3%
CCOC(=O)c1c(-c2ccccc2)csc1NC(=O)CSc1ccccc1,38.3%,45.0%,28.6%[59 µM],51.5%,-13.1%,-0.8%
O=C(c1cccc([N+](=O)[O-])c1)N1CCN(S(=O)(=O)/C=C/c2ccccc2)CC1,-10.5%,10.9%,8.91µM*,28.6%,2.7%,-1.2%
Cc1ccc(C2c3c(oc4ccccc4c3=O)C(=O)N2c2nnc(C(C)C)s2)o1 (stereo not given),-14.8%,1.8%,50.1µM*,45.1%,-17.3%,-3.1%
Cc1cccc(C)c1NC(=O)COC(=O)CCC(=O)c1cccs1,7.8%[57.1 µM],-4.2%,53.8%,?,-4.2%,-2.8%
COCCN1CCn2c(nc3cc(NC(C)=O)ccc32)C1,-18.5%,-15.4%,35.5µM*,40.1%,-13.9%,?
O=C(COC(=O)c1cc(S(=O)(=O)N2CCCCC2)ccc1N1CCOCC1)c1ccccc1,-12.9%,7.3%,-32.9%,17.5%,-11.6%,1.8%
COc1ccc(C)cc1NC(=O)COC(C)=O,-7.5%,-3.0%,-7.0%[59 µM],16.8%,-5.8%,-0.5%
CN(C)c1ccc(/C=C2/C=C(c3ccc4c(c3)CCCC4)OC2=O)cc1,2.51µM*,?,-17.1%[59 µM],?,-6.7%,2.1%
COC(=O)C[C@H]1C=C[C@H](NC(=O)Nc2ccccc2OC)[C@@H](CO)O1,·,·,·,·,·,-7.4%
Cc1ccc(CC(=O)N(C)CC(=O)Nc2ccc(N3CCOCC3)cc2)cc1C,-15.2%,-28.9%,14.1µM*,23.4%,9.4%,-8.6%
COc1cccc(N2CCN(C(=O)CCNS(=O)(=O)c3ccc4c(c3)c(=O)n(C)c(=O)n4C)CC2)c1,-17.7%,-0.4%,-25.1%,32.2%,-9.7%,-9.8%
O=C(COc1ccccc1)NCC(=O)N1CCCCCC1,-6.4%,-2.8%,4.4%[59 µM],35.0%,4.2%,-2.1%
[O-][N+](=Cc1ccccc1)c1ccc(Cl)cc1,-21.5%,·,·,0.8%,?,21.2µM*
Cc1nn(CC(=O)NCCCN2CC(C)CC(C)C2)c(=O)c2cccn12 (stereo not given),-6.9%,-14.1%,72.7%,65.2%,-9.5%,-8.1%
